Test results published in PubChem BioAssay.
Active and inactive are the calls of the source.

Experiments:
[1] = system: Human papillomavirus type 1a protein E7 (residues 44-93); assay: small molecules binding HPV E7 44-93 – biochemical, small-molecule microarray, residues 44-93, 635 nm fluorescence, primary screen (AID 1108); conditions: fluorescence 635 nm, higher = more signal;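 further: E7 fragment applied at 1 µg/mL in TBST for 1 h at 4 C; score combines spot fluorescence with its signal to noise ratio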
[2] = hepatitis C replication reporter changes, two-sided – Huh7 cells, luciferase reporter, HCV replication inhibitor project, primary screen (AID 1109); conditions: Huh7 HCV replicon luciferase reporter, 48 h; higher = more signal;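 further: huh7 hepatoma cells harbouring a luciferase neomycin HCV replicon reporter; luciferase luminescence as measure of HCV replicon replication; test concentration not given here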
[3] = target: Left-right determination factor 2 (Homo sapiens) (UniProt O00292); assay: small molecules binding LEFTY2 protein – biochemical, small-molecule microarray, 635 nm fluorescence scan, primary screen (AID 1110); conditions: higher = more signal
Left-right determination factor 2 (Homo sapiens), sequence (O00292 whole entry, looked up): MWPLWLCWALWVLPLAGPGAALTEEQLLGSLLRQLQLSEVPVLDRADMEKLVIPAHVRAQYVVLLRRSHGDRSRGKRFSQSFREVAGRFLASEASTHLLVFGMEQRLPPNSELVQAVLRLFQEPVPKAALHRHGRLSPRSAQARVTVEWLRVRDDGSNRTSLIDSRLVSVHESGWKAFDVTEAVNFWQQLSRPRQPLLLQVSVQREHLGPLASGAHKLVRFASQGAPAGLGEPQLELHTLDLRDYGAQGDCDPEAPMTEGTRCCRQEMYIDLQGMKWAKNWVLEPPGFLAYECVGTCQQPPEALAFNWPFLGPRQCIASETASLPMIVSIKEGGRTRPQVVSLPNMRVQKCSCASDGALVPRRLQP

[4] = target: Calmodulin-1 (Homo sapiens) (UniProt P0DP23); assay: small molecules binding calmodulin-1 with EGTA – biochemical, small-molecule microarray, Cy5-labelled CALM1, profiling panel (AID 1111); conditions: Cy5-CALM1 binding fluorescence, higher = more signal;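 further: labelled calmodulin applied in Tris saline Tween buffer holding calcium plus EGTA and DTT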
[5] = target: Calmodulin-1 (Homo sapiens) (UniProt P0DP23); assay: small molecules binding Ca-loaded calmodulin-1 – biochemical, small-molecule microarray, Cy5-labelled CALM1, plus calcium, artefact control for SMM control-protein annotation, profiling panel (AID 1112); conditions: Cy5-CALM1 binding fluorescence, higher = more signal;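 further: score merges spot fluorescence with signal to noise from triplicate slides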
[6] = probe aWnt5a binding to arrayed compounds – biochemical, biotinylated probe, 635/667 nm fluorescence, primary screen (AID 1113); conditions: small-molecule microarray, higher = more signal;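 further: score merges 667 nm fluorescence intensity with signal-to-noise per printed feature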
[7] = probe aShh binding to arrayed compounds – biochemical, biotinylated probe, 635/667 nm fluorescence, primary screen (AID 1114); conditions: small-molecule microarray, higher = more signal;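 further: probe is biotin-labelled aShh protein from a stem cell growth factor screen; measures binding of labelled protein to compounds printed on the slide; score merges feature fluorescence at 667 nm with signal-to-noise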
[8] = probe aNog binding to arrayed compounds – biochemical, biotinylated probe, 635/667 nm fluorescence, primary screen (AID 1115); conditions: small-molecule microarray, higher = more signal;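 further: probe is biotinylated aNog protein used at 0.15 µg/mL for 1 h at 4 C; z-score combines 667 nm fluorescence of each spot with its signal to noise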
[9] = target: Torsin-1A-interacting protein 1 (Homo sapiens) (UniProt Q5JTV8); assay: compound microarray binding of lysate hLAP1 – cell lysate, small-molecule microarray, COS7 lysate, 635/667 nm fluorescence, primary screen (AID 1116); conditions: 635 nm fluorescence, higher = more signal
Torsin-1A-interacting protein 1 (Homo sapiens), sequence (Q5JTV8 whole entry, looked up): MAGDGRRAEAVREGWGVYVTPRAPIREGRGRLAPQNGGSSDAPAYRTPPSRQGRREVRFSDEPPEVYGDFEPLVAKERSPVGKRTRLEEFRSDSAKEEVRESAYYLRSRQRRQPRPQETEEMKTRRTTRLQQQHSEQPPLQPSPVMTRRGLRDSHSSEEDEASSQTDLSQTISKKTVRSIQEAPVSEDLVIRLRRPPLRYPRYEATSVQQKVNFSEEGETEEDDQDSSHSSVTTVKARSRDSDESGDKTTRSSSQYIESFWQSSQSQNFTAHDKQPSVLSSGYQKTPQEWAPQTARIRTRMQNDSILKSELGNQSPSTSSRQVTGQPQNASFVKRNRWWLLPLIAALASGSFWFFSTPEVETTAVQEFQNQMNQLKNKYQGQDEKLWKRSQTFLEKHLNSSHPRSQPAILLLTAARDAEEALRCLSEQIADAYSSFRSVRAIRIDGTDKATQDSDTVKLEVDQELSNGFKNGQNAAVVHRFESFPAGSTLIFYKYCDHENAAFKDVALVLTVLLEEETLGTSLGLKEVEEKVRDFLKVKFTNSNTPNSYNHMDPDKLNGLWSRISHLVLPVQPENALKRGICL

[10] = target: Alpha-bungarotoxin (Bungarus multicinctus) (UniProt P60615); assay: compounds binding labelled alpha-BTX control protein – biochemical, small-molecule microarray, Alexa647 label, 635/667 nm fluorescence, artefact control for SMM control protein annotation, profiling panel (AID 1117); conditions: alpha-BTX-A647 binding fluorescence, higher = more signal
Alpha-bungarotoxin (Bungarus multicinctus), sequence (P60615 whole entry, looked up): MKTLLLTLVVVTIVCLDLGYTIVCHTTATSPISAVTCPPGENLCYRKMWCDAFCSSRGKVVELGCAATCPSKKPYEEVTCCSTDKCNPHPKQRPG

Albumin (Bos taurus) = Albumin (Bos taurus) (UniProt P02769); assay: compounds binding labelled BSA control protein – biochemical, small-molecule microarray, Alexa647 label, 635/667 nm fluorescence, artefact control for SMM control protein annotation, profiling panel (AID 1118); conditions: BSA-A647 binding, fluorescence 635 nm, higher = more signal;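 further: score merges 667 nm emission intensity and signal-to-noise per printed compound spot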
Albumin (Bos taurus), sequence (P02769 whole entry, looked up): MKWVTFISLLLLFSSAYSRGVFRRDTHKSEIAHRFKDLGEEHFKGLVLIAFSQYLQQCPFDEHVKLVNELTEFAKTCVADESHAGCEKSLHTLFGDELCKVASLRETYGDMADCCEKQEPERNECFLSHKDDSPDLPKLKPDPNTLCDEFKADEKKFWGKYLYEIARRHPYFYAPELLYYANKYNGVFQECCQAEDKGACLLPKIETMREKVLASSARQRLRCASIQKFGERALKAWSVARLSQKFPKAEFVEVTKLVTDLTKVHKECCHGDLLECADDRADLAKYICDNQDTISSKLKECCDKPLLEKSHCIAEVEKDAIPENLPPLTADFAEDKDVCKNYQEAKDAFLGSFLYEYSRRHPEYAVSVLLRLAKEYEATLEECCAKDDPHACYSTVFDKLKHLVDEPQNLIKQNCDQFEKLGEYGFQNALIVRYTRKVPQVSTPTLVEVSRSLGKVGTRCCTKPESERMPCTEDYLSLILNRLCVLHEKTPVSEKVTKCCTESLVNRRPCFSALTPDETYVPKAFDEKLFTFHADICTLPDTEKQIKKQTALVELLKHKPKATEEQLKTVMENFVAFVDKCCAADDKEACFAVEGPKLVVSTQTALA

[11] = probe aXIP binding to arrayed compounds – biochemical, NeuroSMM set, 635/667 nm fluorescence, primary screen (AID 1119); conditions: small-molecule microarray, higher = more signal, called active from +8 up or from −8 down;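 further: probe is the protein aXip251-270 applied at 1 µg/mL to compound-printed slides; binding of probe to printed compounds measured as 667 nm fluorescence plus signal to noise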
[12] = probe aNOTCH3 binding on compound microarray – biochemical, small-molecule microarray, 635/667 nm fluorescence, primary screen (AID 1120); conditions: higher = more signal;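 further: probe is a biotin-tagged antibody raised against NOTCH3 rather than NOTCH3 protein; score merges spot fluorescence near 667 nm with spot signal to noise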
[13] = probe aNOTCH2 binding on compound microarray – biochemical, small-molecule microarray, 635/667 nm fluorescence, primary screen (AID 1121); conditions: higher = more signal;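 further: score merges feature fluorescence read at 667 nm with its signal to noise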
[14] = target: Carbonic anhydrase 2 (Homo sapiens) (UniProt P00918); assay: compounds binding carbonic anhydrase 2 – biochemical, small-molecule microarray, Alexa647-labelled CAII, profiling panel (AID 1122); conditions: CAII-A647 binding fluorescence, higher = more signal
[15] = COS7 lysate on small-molecule microarray, probe aHis, 635 nm (AID 1123); conditions: COS7 cell lysate, fluorescence, higher = more signal;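 further: z-score combines 667nm fluorescence intensity with signal-to-noise per printed compound spot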
[16] = probe aLAP1 signal on lysate-treated microarray – cell lysate, small-molecule microarray, COS7 lysate, primary screen (AID 1124); conditions: probe aLAP1, fluorescence, higher = more signal;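 further: lysate comes from COS7 cells expressing LAP1 and is applied at 0.3 µg/mL; score merges spot fluorescence near 667 nm with signal-to-noise over triplicate slides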
Sam68 (KHDRBS1) = assay: compounds binding KHDRBS1 protein – biochemical, small-molecule microarray, 635 nm fluorescence, primary screen (AID 1125); conditions: higher = more signal;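 further: score merges 667 nm channel intensity with signal to noise over triplicate slides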
[17] = system: Chordin-like protein 2 (CHRDL2); assay: compounds binding chordin-like 2 – biochemical, small-molecule microarray, 635 nm fluorescence, primary screen (AID 1126); conditions: fluorescence 635 nm, higher = more signal;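 further: printed compound slides probed with Chrdl2 protein at 4 µg/mL for 1 h at 4 C; score merges 667 nm emission intensity with signal to noise over three replicate slides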
[18] = target: Concanavalin-A (Canavalia ensiformis) (UniProt P02866); assay: compounds binding concanavalin A lectin – biochemical, small-molecule microarray, Alexa647 label, 635 nm, artefact control for SMM control protein annotation, primary screen (AID 1127); conditions: ConA-A647 binding fluorescence, higher = more signal;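 further: z combines 667 nm emission intensity with signal-to-noise across three replicate slides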
Concanavalin-A (Canavalia ensiformis), sequence (P02866 whole entry, looked up): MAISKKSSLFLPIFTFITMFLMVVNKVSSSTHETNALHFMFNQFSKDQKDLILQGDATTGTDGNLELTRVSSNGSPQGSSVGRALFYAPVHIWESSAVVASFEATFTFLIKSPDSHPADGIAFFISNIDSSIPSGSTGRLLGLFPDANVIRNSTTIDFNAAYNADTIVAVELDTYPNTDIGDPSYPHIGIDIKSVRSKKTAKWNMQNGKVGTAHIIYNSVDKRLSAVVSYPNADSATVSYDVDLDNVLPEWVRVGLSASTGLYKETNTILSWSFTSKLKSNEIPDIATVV

Compound | composite z-score [1] | z-score [2] | composite z-score [3] | composite z-score [4] | composite z-score [5] | composite z-score [6] | composite z-score [7] | composite z-score [8] | composite z-score [9] | composite z-score [10] | composite z-score (Albumin (Bos taurus)) | composite Z-score [11] | composite z-score [12] | composite z-score [13] | composite z-score [14] | composite z-score [15] | composite z-score [16] | composite z-score (Sam68 (KHDRBS1)) | composite z-score [17] | composite z-score [18]
[N-]=[N+]=NCc1ccccc1C[C@@]1(C(=O)N2CCCCC2)N=C(c2ccc(OCCCO)cc2)O[C@@H]1c1ccccc1CN=[N+]=[N-] | 0.905 | -2.73 | -0.133 | 2.02 | 1.37 | -0.101 | -0.0626 | 1.31 | 1.01 | 1.5 | 0.36 | 0.569 (inactive) | 0.0435 | 0.0515 | 0.711 | 1.81 | 1.06 | 1.08 | -1.07 | 1.09
CCCCNC(=O)c1ccc(C#C[Si](C(C)C)(C(C)C)C(C)C)c(OC(C)=O)c1 | 1.09 | -1.13 | 0.785 | 0.367 | -0.48 | -0.0977 | -0.2 | -0.216 | 0.15 | 2.24 | -0.154 | 0.168 (inactive) | 0.089 | -0.117 | 0.925 | 0.1 | -0.18 | 0.823 | 1.33 | 0.94
C=C(CCCC)/C(=C/C[C@H](OC(C)=O)c1ccc(OCCO)cc1)c1cc(C(=O)OC)ccc1OC | 1.37 | -1.69 | -0.399 | 0.142 | -0.212 | 0.027 | -0.221 | -0.132 | 0.405 | 0.558 | 0.891 | 0.414 (inactive) | 0.0297 | -0.0743 | 0.663 | 1.49 | 0.561 | 1.17 | -0.15 | 0.366
O=C(O)[C@H]1C[C@H]2C(=O)N[C@@H](Cc3ccccc3)C(=O)N2[C@H]1c1cccc(OCCO)c1 | 0.0635 | 4.5 | 0.978 | -0.309 | -0.411 | 0.0079 | -0.214 | 0.185 | 0.543 | 0.366 | -1.09 | 0.309 (inactive) | 0.182 | -0.0609 | 0.634 | 0.26 | -0.0699 | 1.05 | 1.01 | 0.95
[N-]=[N+]=Nc1ccccc1[C@@H]1OC(c2ccc(OCCCO)cc2)=N[C@]1(Cc1ccccc1)C(=O)NCc1ccccc1 | 0.656 | -2.53 | -0.0068 | 2.46 | 1.33 | 0.166 | 0.628 | 1.95 | 2.27 | 2.92 | 0.955 | -0.128 (inactive) | 0.367 | 0.156 | 0.379 | 2.74 | 1.13 | 1.3 | -0.553 | 1.18
COCC(=C=CC[C@@H](O)c1ccc(OCCO)cc1)CCO | 0.862 | -0.766 | -0.144 | -0.0954 | -0.102 | -0.0643 | 0.0639 | -0.197 | 0.506 | 0.0305 | -0.201 | 1.21 (inactive) | -0.17 | -0.0859 | 0.838 | 1.25 | 0.83 | 0.847 | 0.136 | -0.139
COCCOC(=O)N1C(=O)[C@@]2(c3cc(C#CCC(C(=O)OC)C(=O)OC)ccc31)[C@H](c1ccc(OCCO)cc1)N1[C@H](c3ccccc3)[C@H](c3ccccc3)OC(=O)[C@H]1[C@@H]2C(=O)Nc1nc2ccccc2s1 | 1.16 | -2.06 | 0.423 | 1.05 | -0.0309 | -0.0202 | -0.0793 | -0.114 | 0.743 | 1.06 | -0.86 | 0.575 (inactive) | -0.0077 | 0.15 | 0.405 | 0.221 | -0.157 | 1.31 | 0.219 | 1.11
CCc1cccc(NC(=O)O[C@H]2[C@H](OC(=O)Nc3ccccc3)[C@H](OC(=O)Nc3ccccc3)[C@@H](OC)O[C@@H]2CO)c1 | 1.44 | -3.86 | 0.0274 | 1.26 | -0.101 | -0.0006 | 0.23 | 1.11 | 1.03 | 0.0456 | 0.902 | 1.21 (inactive) | 0.211 | -0.0481 | 0.663 | 2.57 | 0.814 | 1.29 | -0.539 | 1
C=C(/C(=C/C[C@H](OC(=O)c1ccncc1)c1cccc(OCCO)c1)c1cnc2ccccc2c1)C(C)C | 0.589 | -4.47 | 0.67 | 0.127 | -0.412 | -0.0236 | -0.0011 | 0.0215 | 2.85 | 3.56 | -0.134 | -1.19 (inactive) | 0.0306 | -0.0264 | 0.942 | 0.301 | 1.04 | 1.23 | 1.33 | 0.898
CN(C)C(=O)[C@@]1(Cc2ccccc2)COC(c2ccc(OCCCO)cc2)=N1 | -0.112 | -1.4 | -0.906 | 0.153 | 0.369 | -0.319 | 0.0526 | -0.646 | 2 | -0.579 | 0.66 | -0.655 (inactive) | -0.507 | -0.308 | 0.541 | 2.86 | 0.178 | 0.581 | 0.26 | 0.113
C=CCNC(=O)[C@H]1[C@@H]2C(=O)O[C@@H](c3ccccc3)[C@@H](c3ccccc3)N2[C@@H](c2ccc(O)cc2)[C@]12C(=O)N(C(=O)OCCOC)c1ccc(C#CCC(C(=O)OC)C(=O)OC)cc12 | 1.07 | -1.53 | 0.798 | 1.5 | 0.475 | -0.147 | -0.154 | 0.0213 | 1.48 | 0.201 | 0.675 | 1.04 (inactive) | 0.0904 | -0.154 | 0.378 | 2.05 | 0.775 | 1.3 | 0.822 | 0.96
